An excerpt weighted towards active compounds, which were near 19% of everything screened.
TGFb inhibitor – TGF-b pathway inhibition. AID 588855. HepG2 CAGA-GFP TGF-b/SMAD3 reporter, GFP fluorescence, 18 h; TGF-beta stimulated, 500 pg/mL final. Potency, µM (doses to about 46.1 µM), actives largely listed as inhibitors. 410,000 tested, 1.2% active; note: nearly all actives have a fitted effect of over 65% in size
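Smad-responsive CAGA-GFP expression was quantified in HEPG2 cells exposed to compounds and 500 pg/mL final TGF-beta for 18 h at 37 degrees C; unstimulated wells defined full inhibition.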
S-ASM inh – inhibitors of human secretory acid sphingomyelinase; P17405; Potency, µM (top dose mostly 57.5 µM), usual class: inhibitors; placental ASM, HMU-PC fluorogenic substrate, 60 min; AID 504937; 340,000 tested, 0.006% active
Target sequence (P17405 47-631 limits assumed): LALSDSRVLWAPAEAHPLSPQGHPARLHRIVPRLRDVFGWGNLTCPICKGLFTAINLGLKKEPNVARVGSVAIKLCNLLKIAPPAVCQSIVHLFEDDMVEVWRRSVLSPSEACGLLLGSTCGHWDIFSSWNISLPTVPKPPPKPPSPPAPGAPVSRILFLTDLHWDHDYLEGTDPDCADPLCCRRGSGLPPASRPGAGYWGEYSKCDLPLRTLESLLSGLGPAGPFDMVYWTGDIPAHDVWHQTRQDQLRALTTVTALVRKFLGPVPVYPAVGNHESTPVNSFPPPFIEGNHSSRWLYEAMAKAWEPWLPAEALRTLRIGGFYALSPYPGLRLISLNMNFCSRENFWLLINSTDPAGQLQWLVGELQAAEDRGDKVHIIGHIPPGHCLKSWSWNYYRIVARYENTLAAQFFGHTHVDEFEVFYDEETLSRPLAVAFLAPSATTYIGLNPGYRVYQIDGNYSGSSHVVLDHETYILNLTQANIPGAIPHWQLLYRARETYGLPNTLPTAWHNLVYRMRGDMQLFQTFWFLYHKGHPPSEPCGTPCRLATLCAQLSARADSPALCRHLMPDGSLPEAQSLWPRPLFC
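Human placenta-derived ASM enzyme was preincubated with compound for 10 minutes at room temperature, then given fluorogenic substrate HMU-PC0 (9 uM final) for 60 minutes at 37 °C; a pH 10 stop preceded fluorescence reading at Ex 386/Em 447 nm.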
TDP1 cell noCPT – qHTS for Inhibitors of human tyrosyl-DNA phosphodiesterase 1 (TDP1): qHTS in cells in absence of CPT | DT40 Tdp1-/- hTDP1 cells, no CPT, ATP luminescence, 48 h | Potency, µM (doses to about 46.2 µM), usual class: inhibitors | 420,000 tested, 15% active; note: nearly all actives have a fitted effect of over 55% in size
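Seeded 400 DT40-hTDP1 cells/well (vehicle DMSO, no 20 nM CPT); pinned compounds; ≥48 hr at 37 °C; CellTiter-Glo luminescence as viability measure.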
IL1B secr inh – blocks inflammasome-driven IL-1 beta release. 360,000 tested, 4.7% active. activity change, % at 57.5 µM. AID 743279. THP-1 LPS/ATP IL-1B secretion, AlphaLISA, 16 h; stronger effect = lower value; in the data active = activity change below about -50%; inconclusive = mostly about -30% to -49%
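Secreted IL-1B measured by AlphaLISA bead assay after 16 h compound exposure of THP-1 cells; compounds (final up to 57.5 uM) added 1 h before LPS (250 ng/mL) and ATP (1.25 mM) stimulation; lower signal means less secretion.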
HepG2 viability – kills HepG2 cells in TGF-b inhibitor counter-screen; Potency, µM (titrated, usually from 46.1 µM), most hits filed as cytotoxic; HepG2 CAGA-GFP viability, ATP luminescence, 18 h; AID 588856; 410,000 tested, 0.76% active
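CellTiter-Glo luminescence gave cytotoxicity after 18 hours at 37 degrees C. The cells were HepG2 CAGA-GFP in 1% FBS DMEM, stimulated with 500 pg/mL TGF-beta after compound addition. %Activity was normalised to no-cell wells (complete cell-killing) and DMSO (no toxicity), and curves were fitted and classified.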
DT40 TDP1 CPT – growth inhibition of DT40 Tdp1-/-;hTDP1 cells with camptothecin (screen for TDP1 inhibitors). chicken DT40 Tdp1-/-;hTDP1 cells + 20 nM CPT, ATP luminescence, 48 h. Potency, µM (doses to about 46.2 µM), actives largely listed as inhibitors. 420,000 tested, 12% active; note: nearly all actives have a fitted effect of over 55% in size
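Chicken DT40 Tdp1-/- cells complemented with human TDP1, 400 cells/well, exposed to compounds plus 20 nM camptothecin for at least 48 h at 37 C; viability read as ATP content by CellTiter-Glo luminescence.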
A number is an active result; - = inactive; ? = inconclusive; . = not tested or not shown; ! = repeats disagree. Unless noted, calls come from the whole dose curve; as a rule, active = well fitted curve in the direction sought with a large enough effect; inconclusive = small, poorly fitted or top-dose-only effect, or another doubt; inactive = no such curve, though single readings can be large; an effect the other way counts as inactive or inconclusive.

SMILES | TGFb inhibitor | S-ASM inh | TDP1 cell noCPT | IL1B secr inh | HepG2 viability | DT40 TDP1 CPT
O=C(CN1C(=O)NC2(CCCC2)C1=O)Nc1cccc(Cl)c1 | - | - | - | - | - | -
COc1ccccc1N1CCN(c2nc3ccccc3n3cnnc23)CC1 | - | . | 21µM | . | - | ?
COc1cc(C(=O)Nc2nnc(CC(C)(C)C)s2)cc(OC)c1OC | ? | . | ? | . | - | 13µM
CC1(CO)COC2(OC1)C(=O)Nc1ccccc12 (configuration not stated) | - | - | - | - | - | -
CCc1ccc(NC(=O)CC2C(=O)N(c3ccc(C)cc3)C(=O)N2C2CCCC2)cc1 (configuration not stated) | ? | . | 21µM | . | - | ?
CCOC(=O)C1=CNS(=O)(=O)NC1c1ccc(C)cc1 (configuration not stated) | - | - | - | - | - | -
CN(Cc1ccccc1)C(=O)c1ccc(Cl)c([N+](=O)[O-])c1 | - | - | ? | -89.9 | - | ?
CCCC(=O)Nc1ccc2c(c1)nc(CN1CCN(C(=O)OCC)CC1)n2C(C)C | ? | . | 0.0651µM | . | - | 0.651µM
COc1ccc2c(c1)C1=NN(/C(C)=C\C(C)=O)C(c3ccccc3)C1CC2 (configuration not stated) | ? | - | ? | - | - | 18µM
CCc1sc(C(=O)Nc2ccc3nc(C)sc3c2)cc1C | - | - | ? | -52 | - | ?
Cc1ccc(NC(=O)Cn2ncn3c(cc4ccccc43)c2=O)cc1C | - | . | ? | . | - | ?
CN(C)C(=O)c1cccc(-c2cnc3c(NC=O)cc(-c4cccc(F)c4)cn23)c1 | - | . | 15µM | - | - | 21µM
CN1CCN(S(=O)(=O)c2csc(C(N)=O)c2)CC1 | - | - | - | - | - | -
c1ccc(Cc2c(-c3ccccc3)nc3c4ccccc4ccn23)cc1 | - | . | ? | - | - | ?
CN(c1ccccc1)S(=O)(=O)c1cccc(NC(=O)CSc2nnc(C3CC3)n2C)c1 | - | - | - | - | - | -
O=S(=O)(c1ccc(Oc2ccc(Cl)cc2)c(S(=O)(=O)N2CCCCC2)c1)N1CCCCC1 | - | - | 15µM | - | - | ?
CNc1nc(-c2ccc3c(c2)CCN3C(=O)c2ccccc2C)cs1 | - | - | 16.4µM | - | - | ?
COc1cc(OC)c(OC)cc1CN1CCCC(C(=O)N2CCCCC2)C1 (configuration not stated) | - | - | - | - | - | -
CCC1=NN(C(=O)c2ccc(Br)cc2)C(O)(c2ccc(C)cc2)C1 (configuration not stated) | ? | - | 5.17µM | - | - | 5.17µM
O=C(c1ccc(-c2ccc([N+](=O)[O-])cc2)o1)N1CCN(S(=O)(=O)c2cccs2)CC1 | ? | - | 3.66µM | - | - | 16.4µM
O=C(Nc1ccc2c(c1)OCO2)c1cc(C2CCCCN2C(=O)c2ccc(Cl)cc2)on1 (configuration not stated) | ? | . | 21µM | - | - | 21µM
CN(C(=O)COC(=O)c1ccc(S(=O)(=O)N2CCOCC2)cc1)C1CCCCC1 | - | - | - | - | - | -
CCSC1=C(C#N)C(c2ccccc2Cl)C(C(=O)c2cccs2)C(O)(C(F)(F)F)N1 (configuration not stated) | ? | - | ? | - | - | ?
CCOc1ncccc1C(=O)N1CCN(c2ccc(C(F)(F)F)cn2)CC1 | - | - | 10.3µM | - | - | ?
Cc1cc(C(=O)NCC2CCC3(CCN(Cc4cccc(F)c4F)CC3)O2)n(C)n1 (configuration not stated) | . | . | 11.6µM | . | . | 20.6µM
SMILES | TGFb inhibitor | S-ASM inh | TDP1 cell noCPT | IL1B secr inh | HepG2 viability | DT40 TDP1 CPT
Cc1ccc(CNC(=O)C2CC(c3ccccc3F)=NO2)cc1 (configuration not stated) | - | - | 16.4µM | - | - | ?
COc1cccc(NC(=O)CN(C)C(=O)CSc2nc3ccccc3s2)c1 | - | - | ? | - | - | ?
CCN(CCNC(=O)C1CCN(S(=O)(=O)c2c(C)noc2C)CC1)c1ccccc1 | - | - | 23.1µM | - | - | ?
O=C(c1ccc2c(c1)OCCO2)C1CCN(C(=O)c2ccc(F)c(F)c2)CC1 | - | - | 16.4µM | - | - | ?
Cc1ccc(NC(=O)c2cc(=O)c3ccccc3o2)cc1S(=O)(=O)N1CCCCC1 | - | - | 21µM | ? | - | ?
C=CCN(c1ccccc1Cl)S(=O)(=O)c1cccc(C(=O)NCCc2ccc(OC)cc2)c1 | - | - | 21µM | - | - | ?
CCc1nc2ccc(C(=O)N3CCN(c4ccccc4)CC3)cn2c1N(C)CCC(C)C | 13µM | . | 21µM | - | - | ?
O=C(CCN1C(=O)/C(=C/c2ccccc2Cl)SC1=S)NC1CCS(=O)(=O)C1 (configuration not stated) | - | - | - | - | - | -
COc1ccccc1/C=N/NC(=O)CSc1ccc2ccccc2n1 | - | - | ? | - | - | ?
Cc1ccc(NC(=O)[C@@]2(CC(=O)O)CC(/C=C/c3ccccc3)=NO2)c(C)c1 | - | - | - | - | - | -
Cc1nc2cc(NC(=O)c3ccc([N+](=O)[O-])s3)ccc2s1 | - | . | 5.2µM | - | - | 2.9µM
COc1ccccc1NC(=O)c1cc2c(C)nn(-c3ccccc3)c2s1 | - | . | 23µM | . | - | ?
COc1ccc(Cl)cc1-n1nnc(-c2nsc(NC(=O)c3ccccc3Cl)n2)c1C | - | . | - | . | - | -
COC(=O)c1ccc(/C=C2/SC(=S)N(CCC(=O)NCCCN3CCOCC3)C2=O)cc1 | - | - | ? | -56.6 | - | ?
O=C(CN(CC1CCCO1)C(=O)CNS(=O)(=O)c1ccccc1)NCc1ccc(F)cc1 (configuration not stated) | - | - | - | - | - | -
COc1ccc(-n2nc(C(=O)N(C)c3cccc(C(F)(F)F)c3)c3c4ccccc4n(C)c3c2=O)cc1 | - | . | - | . | - | -
CCOC(=O)/C=C1/SCC(=O)N1CC(=O)NC12CC3CC(CC(C3)C1)C2 | - | - | 20.6µM | - | - | ?
COc1ccc(-n2cc(C(=O)NCCc3ccc(C)cc3)c3ccccc3c2=O)cc1 | ? | . | 20.6µM | . | - | ?

Compound activity deposited in PubChem by National Center for Advancing Translational Sciences (NCATS).
